The list is not random: actives were taken first. Their share in the collection is about 4.2%.
CCHF vOTU inh – CCHFV vOTU protease inhibition; Pep-AMC fluorescence; inhibition, % at 11.5 µM; AID 651958; hit rate 0.55% among 370,000; in the data active = inhibition above about 30%
GDH-TPI counter-1 – counter-screen for M. tuberculosis FBA inhibitors: GDH-TPI coupled enzymes. hit rate 1.2% among 360,000. inhibition, % at 4.8 µM. AID 588335. GDH-TPI coupled enzyme counterscreen, NADH absorbance; in the data active = inhibition above about 30%
Mtb FBA inh – Mtb fructose-bisphosphate aldolase inhibition | P9WQA3 | purified M. tuberculosis FBA, fluorescence read-out | inhibition, % at 1 µM | hit rate 2.3% among 360,000 | AID 588726
Target sequence (P9WQA3 whole entry, looked up): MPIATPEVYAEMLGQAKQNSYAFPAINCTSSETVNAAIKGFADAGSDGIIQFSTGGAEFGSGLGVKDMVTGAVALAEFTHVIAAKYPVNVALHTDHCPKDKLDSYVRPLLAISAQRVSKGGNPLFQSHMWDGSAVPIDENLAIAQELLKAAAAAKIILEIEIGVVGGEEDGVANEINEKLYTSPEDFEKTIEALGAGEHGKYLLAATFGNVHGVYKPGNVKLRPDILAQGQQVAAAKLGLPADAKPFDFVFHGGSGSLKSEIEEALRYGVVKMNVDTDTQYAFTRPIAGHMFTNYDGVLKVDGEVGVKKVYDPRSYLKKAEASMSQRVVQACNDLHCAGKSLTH
RecA splice inh – inhibitors of M. tuberculosis RecA intein splicing; P9WHJ3; cell-free RecA intein splicing, fluorescence; inhibition, % (no concentration beside the values); hit rate 0.75% among 290,000; AID 2221; in the data active = inhibition above about 30%
Mtb FBA inh conf – Mtb FBA inhibition, confirmed | inhibition, % at 1 µM | shares compounds with Mtb FBA inh | hit rate 78% among 5,600 | AID 651616 | purified M. tuberculosis FBA, fluorescence read-out
GDH-TPI counter-2 – counter-screen for M. tuberculosis FBA inhibitors: GDH-TPI coupled enzyme inhibition. AID 652141. shares compounds with Mtb FBA inh. GDH-TPI coupled enzyme counterscreen, fluorescence. hit rate 81% among 5,600. inhibition, % at 1 µM; in the data active = inhibition above about 10%
GDH-TPI dose – counter-screen for M. tuberculosis FBA inhibitors: GDH-TPI dose response; shares compounds with Mtb FBA inh; GDH-TPI coupled enzyme assay, fluorescence, artifact counterscreen; IC50, µM; hit rate 79% among 170; call rule not given here
Numbers stand for hits. Rule as the data show it, unless noted: active = inhibition above about 27%; inactive = the rest.

What do the screens show for `CC(C)c1ccc(-n2nc3ccc(N)cc3n2)cc1`?
CCHF vOTU inh: inactive; GDH-TPI counter-1: inactive; Mtb FBA inh: 71; RecA splice inh: inactive; Mtb FBA inh conf: 101; GDH-TPI counter-2: 67

How did CSc1ccc(/C=C/C(=O)OCC(=O)NC(C)C)cc1 do in these assays?
CCHF vOTU inh: inactive; GDH-TPI counter-1: inactive; Mtb FBA inh: 58; RecA splice inh: inactive; Mtb FBA inh conf: 98; GDH-TPI counter-2: 93

Results for CCc1cccc(C)c1N=Cc1c(O)c2ccccc2oc1=O ?
CCHF vOTU inh: inactive; GDH-TPI counter-1: inactive; Mtb FBA inh: inactive; RecA splice inh: inactive

Results for COc1ccc2oc(C(=O)OCC(=O)Nc3cc(S(=O)(=O)N4CCOCC4)ccc3C)c(C)c2c1 ?
CCHF vOTU inh: inactive; GDH-TPI counter-1: inactive; Mtb FBA inh: 31.9; RecA splice inh: inactive; Mtb FBA inh conf: inactive; GDH-TPI counter-2: inactive

How did N=c1c(C(=O)NC2CCCCC2)cc2c(=O)n3ccccc3nc2n1Cc1ccco1 do in these assays?
CCHF vOTU inh: inactive; GDH-TPI counter-1: inactive; Mtb FBA inh: 36.0; RecA splice inh: inactive; Mtb FBA inh conf: inactive; GDH-TPI counter-2: inactive; GDH-TPI dose: inactive

How did CC(=O)c1c(C)nc(-c2ccc(Cl)cc2)nc1N do in these assays?
CCHF vOTU inh: inactive; GDH-TPI counter-1: inactive; Mtb FBA inh: inactive; RecA splice inh: inactive

Results for CCN(C(=O)C1CC1)C1CCS(=O)(=O)C1 (stereo not given) ?
CCHF vOTU inh: inactive; GDH-TPI counter-1: inactive; Mtb FBA inh: 35; RecA splice inh: inactive; Mtb FBA inh conf: 121; GDH-TPI counter-2: 106

Results for CN(CC1CCCN(CCc2ccc(Cl)cc2)C1)C(=O)c1ccco1 (stereo not given) ?
CCHF vOTU inh: inactive; GDH-TPI counter-1: inactive; Mtb FBA inh: inactive; RecA splice inh: inactive

How did COc1ccc(N2CCN(c3nc4c(C)cccn4c(=O)c3/C=C(\C#N)C(N)=O)CC2)cc1 do in these assays?
CCHF vOTU inh: inactive; GDH-TPI counter-1: inactive; Mtb FBA inh: 32.4; RecA splice inh: inactive; Mtb FBA inh conf: inactive; GDH-TPI counter-2: inactive

What do the screens show for `COc1ccccc1[C@@H]1C(c2cccc(Cl)c2)=NN(c2ccccc2)[C@H]1C(=O)N1CCOC1=O`?
GDH-TPI counter-1: inactive; Mtb FBA inh: inactive; RecA splice inh: inactive

How did COc1cccc(S(=O)(=O)N(C)C[C@H]2Oc3cc(Br)ccc3S(=O)(=O)N([C@@H](C)CO)C[C@H]2C)c1 do in these assays?
CCHF vOTU inh: inactive; GDH-TPI counter-1: inactive; Mtb FBA inh: inactive

Results for COC(=O)C1=CN(Cc2ccc(F)cc2)C=C(C(=O)OC)C1c1cc(OC)c(OC)c(OC)c1 ?
CCHF vOTU inh: inactive; GDH-TPI counter-1: inactive; Mtb FBA inh: 29; RecA splice inh: inactive; Mtb FBA inh conf: inactive; GDH-TPI counter-2: inactive; GDH-TPI dose: 2.9

What do the screens show for `COCCCNC(=S)N(CCO)Cc1cc2cc3c(cc2[nH]c1=O)OCO3`?
CCHF vOTU inh: inactive; GDH-TPI counter-1: inactive; Mtb FBA inh: 31; RecA splice inh: inactive; Mtb FBA inh conf: active; GDH-TPI counter-2: active

How did Cc1ccccc1N(CC(=O)N1CCN(c2ccccc2)CC1)S(C)(=O)=O do in these assays?
CCHF vOTU inh: inactive; GDH-TPI counter-1: inactive; Mtb FBA inh: 27.7; RecA splice inh: inactive; Mtb FBA inh conf: 52.3; GDH-TPI counter-2: 37.3

What do the screens show for `CC(C)c1cc(=O)n2c(nc3ccccc32)[nH]1`?
CCHF vOTU inh: inactive; GDH-TPI counter-1: inactive; Mtb FBA inh: 44.7; RecA splice inh: inactive; Mtb FBA inh conf: 119.1; GDH-TPI counter-2: 107.6

How did OC(c1ccccc1)(c1nc(-c2cccc(C(F)(F)F)c2)cs1)C(F)(F)F (stereo not given) do in these assays?
CCHF vOTU inh: inactive; GDH-TPI counter-1: inactive; Mtb FBA inh: inactive

How did Cc1ccc(C(=O)NN2C(=O)/C(=C/c3cn(C)c4ccccc34)SC2=S)cc1 do in these assays?
CCHF vOTU inh: inactive; GDH-TPI counter-1: inactive; Mtb FBA inh: inactive

Results for COc1ccc(NC(=O)C2(C)Cc3c(-c4ccc(N(C)C)cc4)ccnc3O2)cc1 (stereo not given) ?
CCHF vOTU inh: inactive; GDH-TPI counter-1: inactive; Mtb FBA inh: 33.5; Mtb FBA inh conf: 104.3; GDH-TPI counter-2: 91.3

How did O=C(Nc1cccc2ccccc12)N1CCN(c2ncccn2)CC1 do in these assays?
CCHF vOTU inh: inactive; GDH-TPI counter-1: inactive; Mtb FBA inh: 49.7; RecA splice inh: inactive; Mtb FBA inh conf: active; GDH-TPI counter-2: active

What do the screens show for `Cc1ccc(CNC(=S)Nc2ccc3c(c2)c(=O)n(C)n3Cc2cccc(C(F)(F)F)c2)cc1`?
CCHF vOTU inh: inactive; GDH-TPI counter-1: inactive; Mtb FBA inh: 36.2; Mtb FBA inh conf: 140.7; GDH-TPI counter-2: 100.7

Results for Cc1ccc(F)cc1NC(=O)CCNC(=O)c1ccc([N+](=O)[O-])cc1 ?
CCHF vOTU inh: inactive; GDH-TPI counter-1: inactive; Mtb FBA inh: 37; RecA splice inh: inactive; Mtb FBA inh conf: 163; GDH-TPI counter-2: 124

What do the screens show for `CN(C(=O)CCc1nc2ccccc2c(=O)[nH]1)C1CCS(=O)(=O)C1` (stereo not given)?
CCHF vOTU inh: inactive; GDH-TPI counter-1: inactive; Mtb FBA inh: inactive

Results for CCOC(=O)c1sc(NC(=O)c2ccc3nc[nH]c3c2)nc1C ?
CCHF vOTU inh: inactive; GDH-TPI counter-1: inactive; Mtb FBA inh: inactive; RecA splice inh: inactive

Results for CN(C)C(=O)[C@H]1C[C@H]1[C@@H](O)[C@H](CO)NC(=O)[C@H](COCc1ccccc1)NC(=O)OC(C)(C)C ?
CCHF vOTU inh: inactive; GDH-TPI counter-1: inactive; Mtb FBA inh: inactive; RecA splice inh: inactive

How did CC(C)(O)c1cc2ccc(C#Cc3ccsc3)cc2c(=O)o1 do in these assays?
CCHF vOTU inh: inactive; GDH-TPI counter-1: inactive; Mtb FBA inh: 50; Mtb FBA inh conf: 32; GDH-TPI counter-2: 31

What do the screens show for `O=[N+]([O-])c1ccc(S(=O)(=O)Nc2nc3ccccc3nc2Nc2ccccc2)cc1`?
CCHF vOTU inh: inactive; GDH-TPI counter-1: inactive; Mtb FBA inh: inactive

What do the screens show for `O=C(NCCc1ccccc1)C1CC(=O)N(c2ccc3c(c2)OCCO3)C1` (stereo not given)?
CCHF vOTU inh: inactive; GDH-TPI counter-1: inactive; Mtb FBA inh: 28.2; RecA splice inh: inactive; Mtb FBA inh conf: 38.4; GDH-TPI counter-2: 20.6

How did CC(C)n1c(O)c(/C=C2\C=NN=C2c2ccccc2)sc1=S do in these assays?
CCHF vOTU inh: inactive; GDH-TPI counter-1: inactive; Mtb FBA inh: 55.8; RecA splice inh: inactive; Mtb FBA inh conf: 199.2; GDH-TPI counter-2: 135.2

Results for Cc1oc2c(c(C)cc3oc(=O)c(CC(=O)N[C@@H](C)C(=O)O)c(C)c32)c1C ?
CCHF vOTU inh: inactive; GDH-TPI counter-1: inactive; Mtb FBA inh: inactive; RecA splice inh: inactive

How did C=CCNC(=O)/C(=C\c1ccco1)NC(=O)c1ccco1 do in these assays?
CCHF vOTU inh: inactive; GDH-TPI counter-1: inactive; Mtb FBA inh: 58.9; RecA splice inh: inactive; Mtb FBA inh conf: 81.0; GDH-TPI counter-2: 71.6

How did Cc1cc([N+](=O)[O-])nn1Cc1ccc(C(=O)N/N=C/c2ccccc2)cc1 do in these assays?
CCHF vOTU inh: inactive; GDH-TPI counter-1: inactive; Mtb FBA inh: inactive; RecA splice inh: inactive
